Rows were chosen to be rich in hits. Some 11% of all compounds tested hit in one or more screens of this group.
ALDH1A1 block: qHTS Assay for Inhibitors of Aldehyde Dehydrogenase 1 (ALDH1A1); Aldehyde dehydrogenase 1A1 (Homo sapiens), P00352; Purified ALDH1A1, NADH fluorescence, propionaldehyde substrate; Potency, µM (highest dose often 75.3 µM), for inactives: at the highest dose activity, negative = inhibition, actives largely listed as inhibitors; actives 7.3% (n = 220,000); AID 1030, 2008;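 further: potency means the concentration at half of the fitted maximal effect; plate controls were no enzyme wells and a reference inhibitor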
IMPase inh: qHTS Assay for Identifying the Cell-Membrane Permeable IMPase Inhibitors | Inositol monophosphatase 1 (Rattus norvegicus), P97697 | CHO-M1 cells, IP1 accumulation, HTRF TR-FRET ratio | inhibition (IP1 accumulation), % at 46.1 µM | 120,000 tested, under 10 active; active means well fitted curve in the direction sought with a large enough effect in the signal ratio, not every such curve was filed as active; inconclusive means small, poorly fitted or top-dose-only effect, or a change in a side signal; inactive means no such curve, though single readings can be large or run the other way; the % refers to the signal ratio;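 further: cells stimulated with carbachol in lithium chloride buffer; plate controls were DMSO basal wells for no effect and reference inhibitor wells for full effect; higher means more IMPase inhibition seen as more IP1 and lower FRET ratio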
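Seeded CHO-M1 cells were dosed with compound at up to 46 uM, stimulated with carbachol for 30 min, then lysed in IP-One detection reagents. Higher IP1 lowers the TR-FRET signal.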
PNC assembly inh: High Content Assay for Compounds that inhibit the Assembly of the Perinucleolar Compartment; PC3M PTB-GFP, PNC prevalence imaging, 16 h; hits give low values; activity change (PNC), negative = inhibition, % at 10 µM; actives 3.1% (n = 140,000); AID 2417, 2010;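 active means readout at or below -70, meaning at least 70% loss of cells showing the perinucleolar compartment, a nuclear body marking cancer cells; inconclusive means readout between -30 and a set limit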;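 further: plate controls were DMSO wells for no effect and camptothecin positive control wells for full effect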
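PC3M cells stably expressing PTB-GFP, 750–1000 cells/well, treated 16 h at 37 °C with compound (23 nl of library stock), in duplicate. After paraformaldehyde fixation and Hoechst stain, imaged at 20x; PNC prevalence scored by image analysis.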
IMPase Li inh: qHTS Assay for Identifying the Cell-Membrane Permeable IMPase Inhibitors: Potentiation with Lithium; CHO-M1 cells, IP1 TR-FRET (IP-One), carbachol + lithium; Potency, µM (top dose mostly 59.4 µM), inactives show at the highest dose activity, negative = IMPase inhibition, usual class: inhibitors; actives 0.35% (n = 210,000); AID 1457, 2008; active means well fitted curve in the direction sought with a large enough effect; inconclusive means small, poorly fitted or top-dose-only effect, or another doubt; inactive means no such curve, though single readings can be large; an effect the other way counts as inactive or inconclusive;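 further: IP1 builds up when IMPase is blocked and the TR-FRET signal falls; potency means the concentration at half of the fitted maximal effect; plate controls were basal vehicle for no effect and high inhibitor control for full effect; nearly all actives have a fitted effect of over 50% in size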
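CHO cells stably expressing M1 receptor (2000/well, cultured 16–30 h) treated 30 min at 37C with compound plus low lithium. Cytosolic IP1 by TR-FRET (665/620 ratio and 620 channel) after 10 min lysis; AC50 by Hill fit.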
ALOX12 inhib: qHTS Assay for Inhibitors of 12-hLO (12-human lipoxygenase). Polyunsaturated fatty acid lipoxygenase ALOX12 (Homo sapiens), P18054. Potency, µM (top dose mostly 57.1 µM), for the others: top-dose activity change, negative = inhibition, actives largely listed as inhibitors. actives 0.12% (n = 150,000). AID 1452, 2008. purified 12-hLO, xylenol orange hydroperoxide absorbance; active means well fitted curve in the direction sought with a large enough effect; inconclusive means small, poorly fitted or top-dose-only effect, or another doubt; inactive means no such curve, though single readings can be large; an effect the other way counts as inactive or inconclusive; further: potency means the concentration at half of the fitted maximal effect; nearly all actives have a fitted effect of over 55% in size
Target sequence (P18054 whole entry, looked up): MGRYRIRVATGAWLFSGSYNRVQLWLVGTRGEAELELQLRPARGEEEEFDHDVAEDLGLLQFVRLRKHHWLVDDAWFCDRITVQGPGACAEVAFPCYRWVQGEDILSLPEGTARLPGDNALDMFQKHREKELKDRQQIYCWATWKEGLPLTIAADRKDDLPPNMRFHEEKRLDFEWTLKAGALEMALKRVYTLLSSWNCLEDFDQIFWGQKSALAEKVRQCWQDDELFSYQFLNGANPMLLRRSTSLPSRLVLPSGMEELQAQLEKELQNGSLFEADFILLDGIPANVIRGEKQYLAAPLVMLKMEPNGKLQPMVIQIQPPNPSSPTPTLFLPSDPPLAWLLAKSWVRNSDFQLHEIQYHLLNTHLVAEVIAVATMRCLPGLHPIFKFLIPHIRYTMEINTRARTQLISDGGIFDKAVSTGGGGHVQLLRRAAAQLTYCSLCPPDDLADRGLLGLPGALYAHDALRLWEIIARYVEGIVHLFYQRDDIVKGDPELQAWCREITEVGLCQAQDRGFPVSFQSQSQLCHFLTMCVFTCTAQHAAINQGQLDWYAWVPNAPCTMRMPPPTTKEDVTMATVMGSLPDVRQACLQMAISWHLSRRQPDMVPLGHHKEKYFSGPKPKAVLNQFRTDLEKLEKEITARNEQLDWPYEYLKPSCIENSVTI
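Lipoxygenase turnover measured by absorbance at 573 and 405 nm after Fe-XO development. Human 12hLO 150 nM, arachidonate 40 uM, pH 7.0 Hepes buffer with detergent; 15 min compound preincubation, 30 min reaction.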
HPGD inh: qHTS Assay for Inhibitors of HPGD (15-Hydroxyprostaglandin Dehydrogenase). Potency, µM, for inactives: top-dose activity change, negative = inhibition, actives largely listed as inhibitors. actives 4.3% (n = 150,000). purified HPGD, NADH fluorescence kinetic, PGE2 substrate; further: potency means the concentration at half of the fitted maximal effect
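NADH formation kinetics: reaction with 30 uM PGE2 and 1 mM NAD+ (final), 20 nM enzyme, Tris-HCl pH 8 with Tween 20, after 15 min compound preincubation at room temperature. Fluorescence change, last versus first of five reads.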
* = called active by the depositor; ? = inconclusive; . = not tested or not shown; [ ] = remark or other dose. Unless noted, the call rests on the fitted dose curve; in most records, active means well fitted inhibition curve with a large enough effect (not every such curve was filed as active); inconclusive means small, poorly fitted or top-dose-only effect, or another doubt; inactive means no such curve, though single readings can be large or run the other way. Unless noted, on the % scale 0 is the no-effect control and ±100 the full control effect.

SMILES | ALDH1A1 block | IMPase inh | PNC assembly inh | IMPase Li inh | ALOX12 inhib | HPGD inh
O=C(NCC1OCCc2ccccc21)c1ccco1 (stereo unspecified) | 7.9µM* | -6 | 18 | 27%[38.3 µM] | -6% | -21%
N#Cc1c(N)sc2c1CCCCCC2 | ? | 7 | 16 | . | -10% | .
COc1ccc(-c2noc(CCC(=O)NCc3ccc(OC)cc3OC)n2)cc1 | . | 12 | . | . | . | .
Cc1ccc(NC(=O)Cn2nnc(-c3ccccc3NC(=O)c3cccs3)n2)cc1 | -9% | -2 | -88* | 30%[38.3 µM] | 4% | ?
CCNc1ncc2nc(-c3ccccc3)c(=O)n(CCC#N)c2n1 | ? | . | . | -20% | . | .
CC1CCC2=C1C[C@H](C(C)(C)O)CC[C@@H]2C (stereo partly specified) | -5% | . | . | 9% | . | -5%
O=C(NC(=S)Nc1nc(-c2cccc([N+](=O)[O-])c2)cs1)c1cc(Cl)ccc1Cl | 28µM* | . | . | 14% | . | .
Cc1ccc(Cl)cc1Nc1nc2ccccc2c2nncn12 | . | 9 | . | . | . | .
COc1ccc2nc(NC(=O)CSc3nccc(C)n3)sc2c1 | 4% | 10 | 13 | 9%[38.3 µM] | -7% | -23%
COC(=O)Cc1ccc(NC(=S)N2CCN(c3ccc(F)cc3)CC2)cc1 | -10% | 10 | -96* | 11% | -1% | -3%
Cn1cc(C(F)(F)F)nc1-c1ccc(OCC(O)CNCCOc2ccc(O)c(C(N)=O)c2)cc1 (stereo unspecified) | ? | . | . | 9% | . | ?
C#CCOCCCC(=O)O | -4%[13.5 µM] | . | . | -1% | -1%[11.4 µM] | -14%
CCOC(=O)c1c(NC(=O)CSc2nnc(-c3cccnc3)o2)sc2c1CCC2 | 10% | -11 | -100* | 13% | 1% | -19%
O=C(O)[C@H]1O[C@H]1C(=O)O | 8%[13.5 µM] | . | . | -3% | -2%[11.4 µM] | -3%
O=C(c1ccc([N+](=O)[O-])cc1)N1CCN(Cc2ccccc2[N+](=O)[O-])CC1 | 10µM* | . | . | 5% | . | .
Cc1c(Cl)cccc1NC(=O)CCOc1ccccc1 | . | 1 | . | . | . | .
COc1cccc(C2/C(=C(\O)c3ccc4c(c3)OCO4)C(=O)C(=O)N2CCN(C)C)c1OC (stereo unspecified) | 22µM* | -27 | -16 | -25%[38.3 µM] | -10% | -28%
COC(=O)c1ccccc1NC(=O)CSc1n[nH]c(C)n1 | 8% | 2 | -100* | 4% | 15% | -12%
COc1ccccc1CN(C)C(=O)C1COc2ccccc2O1 (stereo unspecified) | -3% | 4 | ? | 10%[38.3 µM] | -2% | 7.1µM*
COC(=O)c1c(-c2cc(OC)c(OC)c(OC)c2)c2ccnc(OCc3ncccn3)c2c(=O)n1Cc1ccnc(C)c1 | -7% | 1 | . | -8% | -6% | -26%
O=C(NCCc1ccccc1F)C1CCCN1S(=O)(=O)c1ccc2ccccc2c1 (stereo unspecified) | 2% | 13 | -10 | 36% | -8% | 16µM*
Cc1ccsc1/C=N/NC(=O)CN1CCN(S(=O)(=O)c2ccc(Br)cc2)CC1 | 17% | . | -28 | -1% | -11% | 0%
COCCNc1nc(C)nc2c1nc(-c1ccccc1)n2C1CCN(Cc2ccccc2)C1 (stereo unspecified) | ? | . | . | 1% | -2% | ?
CC1C=CCCOC1c1ccccc1 (stereo unspecified) | -2%[13.5 µM] | . | . | . | . | .
CC1(C)CC(=O)C(C(C2=C(O)CC(C)(C)CC2=O)c2ccc([N+](=O)[O-])cc2)C(=O)C1 (stereo unspecified) | ? | -6 | ? | . | -5% | .
SMILES | ALDH1A1 block | IMPase inh | PNC assembly inh | IMPase Li inh | ALOX12 inhib | HPGD inh
O=C1CCCN1CCC1CCN(C2CC(=O)N(Cc3ccc(N4CCCC4=O)cc3)C2=O)CC1 (stereo unspecified) | ? | -7 | ? | 20%[38.3 µM] | 0% | 5%
O=C1OC(=O)c2cc([N+](=O)[O-])ccc21 | ? | . | . | -13% | 0% | -9%
CCOC(=O)c1c(NC(=O)Cn2nc(C(F)F)cc2C(F)F)sc(C)c1C | ? | -7 | 37 | 12%[38.3 µM] | -14% | ?
O=C(c1cnccn1)N1CCC2(CCN(Cc3nccs3)CC2)CC1 | -2% | . | . | ? | 0% | -6%
COc1ccc(S(=O)(=O)NCCC(=O)NCc2cccs2)cc1 | -3% | 3 | 17 | 1%[38.3 µM] | 1% | -3%
CCOC(=O)N1CCN(CCC(=O)c2ccc(OC)cc2)CC1 | 0.71µM* | . | . | 11% | . | .
O=C(CSc1ncn[nH]1)NC1CC2CCC1C2 (stereo unspecified) | ? | -5 | 32 | 16%[38.3 µM] | -1% | 16µM*
Cc1ccccc1C(=O)NC(=S)Nc1ccc(N2CCOCC2)cc1 | ? | . | . | 2% | . | .
C=CCOC(=O)N[C@@H](c1ccccc1)[C@@H](C)[N+](=O)[O-] | 9% | . | . | 2% | . | -4%
Cn1c(=O)n(C)c2cc(N3CCOCC3)c(NC(=O)c3ccccc3Br)cc21 | . | 13 | . | . | . | .
Cc1nn(C)c(C)c1S(=O)(=O)N(CC(=O)N1CCc2ccccc2C1)c1ccc(C(C)C)cc1 | 11µM* | 6 | 32 | 4%[38.3 µM] | -10% | -5%
O=[N+]([O-])c1ccc(-c2ccc(/C=N/Nc3nc(NCc4ccccc4)nc(N4CCOCC4)n3)o2)cc1 | ? | . | . | -8% | . | .
CCN1CN(Cc2ccco2)CNC1=S | -7% | . | -82* | -8% | -1% | -7%
Cc1c(OCc2nn[nH]n2)ccc2c(-c3ccccc3)cc(=O)oc12 | 16µM* | -4 | 26 | 0%[38.3 µM] | -4% | 13µM*
CC(=O)c1cccc([N+](=O)[O-])c1 | 28µM* | . | . | -12% | -3% | -13%
CCN(CC)C(=O)C(=O)c1cn(CC(=O)N2CCc3ccccc3C2)c2ccccc12 | 0.71µM* | . | . | 7% | . | .
COc1ccc(C2=NOC(C(=O)Nc3cccnc3)C2)cc1 (stereo unspecified) | -7% | 7 | -102* | 28%[38.3 µM] | 1% | -12%
O=C(NC(NNc1ccc([N+](=O)[O-])cc1)(C(F)(F)F)C(F)(F)F)c1ccc(F)cc1 | ? | . | -20 | 11% | -12% | 32µM*
COc1ccc(C(=O)NC(=S)Nc2ccc(N3CCOCC3)c(Cl)c2)cc1[N+](=O)[O-] | 6% | . | -100* | -4% | ? | 8.9µM*
